# A number with no mark means an inactive call. Inconclusive results are not listed. A call without a number means that no potency is given here. The source made the active and inactive calls. Unless noted, calls come from the whole dose curve; as a rule, active = well fitted curve in the direction sought with a large enough effect in the repeat runs; inconclusive = weak or mixed curves; inactive = no such curve, though single readings can be large; an effect the other way counts as inactive or inconclusive.
# What was measured:
# [1] = molecular target: Progesterone receptor (Homo sapiens) (UniProt P06401); assay: qHTS assay to identify small molecule agonists of the progesterone receptor (PR) signaling pathway (AID 1346784; calls by dose curve; note: nearly all actives have a fitted effect of over 30% in size)
# Procedure, shortened: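 Beta-lactamase reporter read-out: after 16 hr compound treatment at 37C and a further 2 hr at room temperature with LiveBLAzer B/G FRET substrate, fluorescence was measured in PR-UAS-bla HEK 293T cells grown in 2% charcoal-stripped serum.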
# [2] = molecular target: Progesterone receptor (Homo sapiens) (UniProt P06401); assay: qHTS assay to identify small molecule antagonists of the progesterone receptor (PR) signaling pathway (AID 1346795; active = well fitted inhibition curve with a large enough effect in the signal ratio in the repeat runs, not every such curve was filed as active; the % refers to the signal ratio; note: potency is the fitted concentration of half-maximal effect)
# Procedure, shortened: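 Read-out is fluorescence from the LiveBLAzer B/G FRET substrate, cleaved by a UAS-controlled beta-lactamase in PR-UAS-bla HEK293T cells after 16 hr exposure to compound plus 1 nM promegestone (final), followed by 2 hr at room temperature.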
# [3] = qHTS assay to identify small molecule antagonists of the progesterone receptor (PR) signaling pathway - cell viability counter screen (AID 1346798);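 note: HEK293T PR-UAS-bla cells stimulated with the agonist R5020; series mostly up to about 92 µM; nearly all actives have a fitted effect of over 50% in size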
# Procedure, shortened: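 HEK293T PR-UAS-bla, 2% charcoal-stripped FBS; 4 hr pre-plate; cpd + R5020, 16 h 37C; LiveBLAzer read first; then CellTiter-Glo 30 min RT, luminescence.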
# [4] = qHTS assay to identify small molecule agonists of the progesterone receptor (PR) signaling pathway - cell viability counter screen (AID 1346799; calls by dose curve; note: nearly all actives have a fitted effect of over 45% in size)
# Procedure, shortened: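 Luminescence from CellTiter-Glo, added after the beta-lactamase FRET read in the same wells, gave cytotoxicity in PR-UAS-bla HEK293T cells treated with compounds for 16 hr at 37C.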
# [5] = qHTS assay to identify small molecule antagonists of the TGF-beta/Smad signaling pathway - cell viability counter screen (AID 1346824); note: nearly all actives have a fitted effect of over 50% in size
# Procedure, shortened: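 Cytotoxicity counter-screen run in the same wells as the beta-lactamase Smad reporter read: CellTiter-Glo luminescence after 30 min at room temperature. HEK 293T SBE-bla cells had 5 hr compound exposure at 37 C with TGF-beta1 (0.25 ng/mL stock).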
# [6] = qHTS assay to identify small molecule agonists of the TGF-beta/Smad signaling pathway - cell viability counter screen (AID 1346829); note: top concentration of the series differs between compounds; nearly all actives have a fitted effect of over 45% in size
# Procedure, shortened: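 Cytotoxicity counter screen: CellTiter-Glo luminescence (30 min, room temperature) measured in the SBE-bla HEK 293T reporter wells after 5 hr compound treatment at 37 C and the 2 hr substrate step.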
# [7] = qHTS assay to identify small molecule agonists of the TGF-beta/Smad signaling pathway (AID 1346859; active = well fitted activation curve with a large enough effect in the signal ratio in the repeat runs, not every such curve was filed as active; the % refers to the signal ratio; note: series mostly up to about 77 µM)
# Procedure, shortened: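 SBE-bla HEK 293T, 4,000 cells/well, plated o/n; cpd in DMSO, 5 hr, 37 C/5% CO2; B/G FRET substrate 2 hr RT; ex 405, em 460/530 nm.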
# [8] = molecular target: Thyrotropin-releasing hormone receptor (Homo sapiens) (UniProt P34981); assay: qHTS assay to identify small molecule antagonists of the thyrotropin-releasing hormone receptor (TRHR) signaling pathway (AID 1346877; active = well fitted inhibition curve with a large enough effect in the repeat runs, not every such curve was filed as active; note: series mostly up to about 51 µM)
# Procedure, shortened: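 Kinetic fluorescence (3 min, 1 s resolution) following stimulation with TRH at 1 nM final; HEK293 cells bearing human TRHR; 5 min compound preincubation at RT; concentration-response over 15 points, triplicates.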
# [9] = molecular target: Thyrotropin-releasing hormone receptor (Homo sapiens) (UniProt P34981); assay: qHTS assay to identify small molecule agonists of the thyrotropin-releasing hormone receptor (TRHR) signaling pathway (AID 1346891; calls by dose curve; note: potency is the fitted concentration of half-maximal effect; for activation: series mostly up to about 58 µM)
# Procedure, shortened: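 Intracellular calcium rise, read as fluorescence every second for 3 min, served as the agonist signal in dye-loaded HEK293 cells expressing TRHR; each compound ran at 15 concentrations in triplicate.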
# [10] = Human pregnane X receptor (PXR) small molecule agonists, qHTS cell viability counter screen (AID 1346977); note: nearly all actives have a fitted effect of over 50% in size
# Procedure, shortened: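 PXR-Luc HepG2, 2,000 cells/well, 5% charcoal-stripped FBS; 5hr settle; cpd 24hr, 37C/5% CO2; CellTiter-Fluor at 23hr, read 1hr later (fluorescence).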
# Chain of Thyrotropin-releasing hormone receptor (Homo sapiens) (P34981 whole entry, looked up): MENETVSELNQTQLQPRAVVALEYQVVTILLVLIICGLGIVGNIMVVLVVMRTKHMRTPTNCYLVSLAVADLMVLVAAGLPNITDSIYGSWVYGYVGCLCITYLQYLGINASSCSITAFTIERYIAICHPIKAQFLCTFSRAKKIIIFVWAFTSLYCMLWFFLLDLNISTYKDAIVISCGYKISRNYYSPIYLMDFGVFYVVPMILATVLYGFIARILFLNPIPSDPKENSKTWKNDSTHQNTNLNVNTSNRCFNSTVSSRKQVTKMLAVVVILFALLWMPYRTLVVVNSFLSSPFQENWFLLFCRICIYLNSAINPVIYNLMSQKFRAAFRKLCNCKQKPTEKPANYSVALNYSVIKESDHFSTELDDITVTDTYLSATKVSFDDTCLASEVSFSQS
# Chain of Progesterone receptor (Homo sapiens) (P06401 whole entry, looked up): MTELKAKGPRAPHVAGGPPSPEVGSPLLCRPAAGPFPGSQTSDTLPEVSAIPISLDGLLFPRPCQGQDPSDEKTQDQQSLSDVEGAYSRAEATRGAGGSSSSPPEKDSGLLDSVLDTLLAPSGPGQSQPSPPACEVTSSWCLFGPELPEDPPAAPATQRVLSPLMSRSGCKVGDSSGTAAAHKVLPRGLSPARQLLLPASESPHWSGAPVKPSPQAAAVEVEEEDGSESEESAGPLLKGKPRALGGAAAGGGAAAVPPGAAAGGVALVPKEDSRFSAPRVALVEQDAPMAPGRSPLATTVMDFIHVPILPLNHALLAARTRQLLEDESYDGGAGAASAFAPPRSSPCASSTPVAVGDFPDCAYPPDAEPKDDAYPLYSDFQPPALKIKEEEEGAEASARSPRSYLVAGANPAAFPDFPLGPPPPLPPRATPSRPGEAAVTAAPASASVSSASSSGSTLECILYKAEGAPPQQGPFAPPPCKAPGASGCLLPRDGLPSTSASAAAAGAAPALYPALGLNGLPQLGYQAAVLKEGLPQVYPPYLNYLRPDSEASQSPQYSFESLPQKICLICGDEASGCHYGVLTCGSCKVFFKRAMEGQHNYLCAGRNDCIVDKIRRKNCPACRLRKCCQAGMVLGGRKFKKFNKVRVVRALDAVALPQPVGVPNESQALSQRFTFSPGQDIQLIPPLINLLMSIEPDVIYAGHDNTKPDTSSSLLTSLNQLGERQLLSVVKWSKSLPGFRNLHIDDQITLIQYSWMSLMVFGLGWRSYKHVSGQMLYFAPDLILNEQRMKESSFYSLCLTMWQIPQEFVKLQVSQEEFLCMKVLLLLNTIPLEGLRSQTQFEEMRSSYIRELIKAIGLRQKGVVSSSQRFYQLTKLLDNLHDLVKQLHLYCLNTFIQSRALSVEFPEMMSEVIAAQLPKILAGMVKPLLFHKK
Structure (SMILES),Potency [1],Potency [2],Potency [3],Potency [4],Potency [5],outcome [6],Potency [7],outcome [8],Potency [9],Potency [10]
COc1ccc(C(=O)N2CCN(CC(=O)N3CCOCC3)CC2)cc1,inactive,inactive,inactive,inactive,inactive,inactive,inactive,inactive,inactive,inactive
CCCCCCCCO[C@@H]1O[C@H](CO)[C@@H](O)[C@H](O)[C@H]1O,inactive,inactive,inactive,inactive,inactive,inactive,inactive,inactive,inactive,inactive
CCCCc1ncc(/C=C(\Cc2cccs2)C(=O)O)n1Cc1ccc(C(=O)O)cc1,inactive,inactive,inactive,inactive,inactive,inactive,inactive,inactive,inactive,inactive
COc1ccc(C(=O)Nc2nc3ccccc3c(NCc3ccccc3)c2C#N)cc1,inactive,inactive,inactive,inactive,inactive,inactive,–,–,–,inactive
O=C1[C@H]2CCCC[C@H]2C(=O)N1CCCCN1CCN(c2nsc3ccccc23)CC1,inactive,inactive,inactive,–,inactive,inactive,inactive,inactive,inactive,–
CCCCC(CC)COC(=O)CCCCCCCCC(=O)OCC(CC)CCCC (configuration not stated),inactive,inactive,inactive,inactive,inactive,inactive,inactive,inactive,inactive,inactive
O=P(O)(OCc1ccccc1)OCc1ccccc1,inactive,inactive,inactive,inactive,inactive,inactive,inactive,–,–,inactive
COc1cc(Cl)ccc1Oc1ccc(Cl)cc1Cl,inactive,8.39 µM (active),inactive,inactive,inactive,inactive,inactive,inactive,inactive,inactive
C=CC1CC2C=CC1C2 (configuration not stated),inactive,inactive,inactive,inactive,inactive,inactive,inactive,inactive,inactive,inactive
CCCCOC(=O)CCCCCCCC(=O)OCCCC,inactive,inactive,inactive,inactive,inactive,inactive,inactive,–,–,inactive
Cc1ccc(C(=O)Oc2ccc(C(O)CNC(C)(C)C)cc2OC(=O)c2ccc(C)cc2)cc1 (configuration not stated),inactive,inactive,inactive,inactive,inactive,inactive,–,inactive,inactive,inactive
O=S(=O)(Oc1ccc(Cl)cc1)c1ccccc1,inactive,24.3 µM (active),inactive,inactive,–,inactive,inactive,inactive,inactive,inactive
CC(COCCO)OCCO (configuration not stated),inactive,inactive,inactive,inactive,inactive,inactive,inactive,inactive,inactive,inactive
NCCCN1CCOCC1,inactive,inactive,inactive,inactive,inactive,inactive,inactive,inactive,inactive,inactive
O=C(CS)Nc1ccccc1,inactive,inactive,inactive,inactive,inactive,inactive,inactive,inactive,inactive,inactive
CCOc1ccc(O)cc1,inactive,inactive,inactive,inactive,inactive,inactive,inactive,inactive,inactive,inactive
C[N+]1(C)CCC(OC(=O)C(O)(c2ccccc2)C2CCCC2)C1 (configuration not stated),inactive,inactive,inactive,–,inactive,inactive,inactive,inactive,inactive,–
O=C(O)c1ccc(S(=O)(=O)O)cc1C(=O)O,inactive,inactive,inactive,inactive,inactive,inactive,inactive,inactive,inactive,inactive
CCN(CC)CCOC(=O)C(c1ccccc1)C1CCCCC1 (configuration not stated),inactive,inactive,inactive,–,inactive,inactive,inactive,–,–,–
CN1Cc2cc(C(=O)N3CCC(C4CCNCC4)CC3)ccc2NC(CC(=O)O)C1=O (configuration not stated),inactive,inactive,inactive,inactive,inactive,inactive,inactive,inactive,inactive,inactive
C[N+](C)(C)CCOC(=O)CCC(=O)OCC[N+](C)(C)C,inactive,inactive,inactive,inactive,inactive,inactive,inactive,inactive,inactive,inactive
CCCCC,inactive,inactive,inactive,inactive,inactive,inactive,inactive,–,27.1 µM (active),–
CC1CCC(=O)C1=O (configuration not stated),inactive,inactive,inactive,–,inactive,inactive,inactive,–,–,–

# Reference: PubChem BioAssay (Tox21)
